KLK7 zymogen act – proKLK7 (human) activation, primary screen; AID 652039; activation, % at 7 µM; 370,000 compounds, 0.9% hits; purified proKLK7, EDANS-DABCYL substrate fluorescence; 100% is mature enzyme control, 0% vehicle;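 active = activation above the mean of all tested compounds plus 3 SD, computed per campaign excluding outliers beyond control limits, cut at about 13% in these data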
Target sequence (P49862 whole entry, looked up): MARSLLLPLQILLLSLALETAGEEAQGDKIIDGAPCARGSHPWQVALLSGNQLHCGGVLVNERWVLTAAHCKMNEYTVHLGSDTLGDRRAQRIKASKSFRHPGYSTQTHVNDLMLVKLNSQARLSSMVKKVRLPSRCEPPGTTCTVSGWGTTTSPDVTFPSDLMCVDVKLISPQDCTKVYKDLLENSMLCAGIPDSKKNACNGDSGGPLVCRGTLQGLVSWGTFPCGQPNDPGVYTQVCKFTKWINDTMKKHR
ADAM10 inh – ADAM10 inhibition, QFRET primary screen. recombinant ADAM10, EDANS/DABCYL FRET peptide cleavage, 3 h. inhibition, % at 7 µM. O14672. 370,000 compounds, 0.62% hits;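 active = inhibition above a per-campaign cutoff equal to the mean of compounds falling between control-based bounds plus 3 SD, cut at about 20% in these data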
MPTP inh – blocks calcium-induced mitochondrial swelling. isolated mouse mitochondria, Ca2+ swelling absorbance, 30 min. inhibition, % at 10 µM. 360,000 compounds, 1.4% hits. AID 602449;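 active = inhibition of 50% or more, scaled per plate between neutral and stimulator controls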
rCAG binder – molecules binding r(CAG) RNA repeats; 370,000 compounds, 1.3% hits; r(CAG) RNA repeat, TO-PRO-1 dye displacement fluorescence; inhibition, % at 3 µM; AID 651821;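 active = inhibition above the plate cutoff, the mean of all test compounds on that plate plus 3 SD, cut at about 35% in these data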;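 note: higher means more dye released from RNA so lower well fluorescence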
ADAM17 inh – inhibits human ADAM17; 370,000 compounds, 0.83% hits; inhibition, % at 6.95 µM; recombinant ADAM17, EDANS/DABCYL FRET peptide cleavage; AID 720648;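 active = inhibition above the mean of compounds lying between control limits plus 3 SD, set per campaign, cut at about 8.5% in these data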
DSG3 Ab inh – inhibitors of pemphigus antibody binding to human desmoglein-3 | P32926 | binding (percent of control), % at 10 µM | 310,000 compounds, 0.48% hits | AID 588358 | DSG3-coupled beads, scFv-anti-DSG3-GFP binding, flow cytometry; active compounds read low;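 active = binding more than 3 SD below its plate's average and above zero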;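 note: hits lower antibody fragment binding to DSG3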
rCAG bind conf – r(CAG) RNA repeat binding, confirmation; AID 652065; shares compounds with rCAG binder; inhibition, % at 3 µM; TO-PRO-1 dye displacement fluorescence; 4,300 compounds, 70% hits;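 active = inhibition above a per-plate cutoff, the mean inhibition of sample wells plus 3 SD, cut at about 35% in these data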;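 note: loss of TO-PRO-1 fluorescence as compound displaces dye from 1x1 AA loop RNA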
DNA CAG counter – DNA CAG dye complex inhibition counter-screen | d(CAG) DNA oligo TO-PRO-1 dye displacement, fluorescence | 4,300 compounds, 94% hits | shares compounds with rCAG binder | AID 652068 | inhibition, % at 3 µM;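 active = inhibition above its plate's cutoff, the mean test-well inhibition plus 3 SD, cut at about 4.8% in these data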;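 note: hits displace the dye from DNA and so lower well fluorescence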
dCAG dye DR – DNA CAG dye complex inhibition, dose response counter-screen; IC50, µM; DNA CAG/GTC duplex TO-PRO-1 dye displacement fluorescence; AID 686960; shares compounds with rCAG binder; 250 compounds, 20% hits; in the data active = IC50 below about 10 µM
Each line names hits and unclear results; the compound was inactive in the other large screens (follow-up assays come after a bar, where shown). Most compounds without a hit are left out; they make up all but 4.7% or so of the library.

Cc1ccccc1NC(=O)Cc1nc(COC(=O)c2nc(Cl)ccc2Cl)cs1	none (no result: DSG3 Ab inh)
CCOc1ccc([C@@H]2CC=C(C(=O)O)[C@H](c3ccc(F)cc3)N2S(=O)(=O)c2ccc(C)cc2)cc1	rCAG binder 51.6 | rCAG bind conf 51.2 | DNA CAG counter 14.8
CCC(CC)C1=NN2C(=N)/C(=C/c3ccc(OC(=O)c4ccco4)cc3)C(=O)N=C2S1	rCAG binder 42 | rCAG bind conf 46 | DNA CAG counter 12
O=C(Nc1ccc(Cl)c(Cl)c1)N1CCCCCC1	none
CCc1ccc([C@@H]2CC=C(C(=O)O)[C@H](c3ccccc3)N2S(=O)(=O)c2ccc(C)cc2)cc1	rCAG binder 76.2 | rCAG bind conf 66.9 | DNA CAG counter 27.4
N#CC1=C(N)n2c(s/c(=C\c3ccco3)c2=O)=C(C#N)C1c1ccco1 (centres undefined)	rCAG binder 54 | rCAG bind conf 38 | DNA CAG counter 18 | dCAG dye DR inactive
O=C(O)c1cccc(NN=C2c3ccccc3-c3ccccc32)c1	rCAG binder 87 | rCAG bind conf 81 | DNA CAG counter 47
CN(CCO)c1ccc2c(c1)Oc1ccccc1CN(Cc1cn(Cc3cccc(C(F)(F)F)c3)nn1)S2(=O)=O	none (no result: MPTP inh, DSG3 Ab inh)
CN1CCN(C(=O)c2cc([N+](=O)[O-])cc([N+](=O)[O-])c2)CC1	none
COc1ccc([N+](=O)[O-])cc1-c1[nH]c(-c2ccc(C(=O)O)cc2)nc1-c1ccccc1	rCAG binder 54.8 | rCAG bind conf 48.3 | DNA CAG counter 15.8
CCOc1ccc(/C=C2\SC(=S)N(NS(=O)(=O)c3ccc(C)cc3)C2=O)cc1OC	rCAG binder 83 | rCAG bind conf 76 | DNA CAG counter 41
Cc1ccc(NC(=S)NC(=O)/C=C/c2ccco2)c(O)c1	rCAG binder 35 | rCAG bind conf 38 | DNA CAG counter 15
O=C(Nc1cccc(S(=O)(=O)NC2=NCCCCC2)c1)c1cc(-c2ccco2)nc2ccccc12	rCAG binder 35 | rCAG bind conf inactive | DNA CAG counter 16
Cc1ccc(NC(=O)CCS(=O)(=O)c2ccccc2)c(C)c1	none (no result: MPTP inh, DSG3 Ab inh)
CCC(C(=O)Nc1ccc(C(=O)Nc2ccccc2C(=O)O)cc1)c1ccccc1 (centres undefined)	rCAG binder 75 | rCAG bind conf 67 | DNA CAG counter 27
CCOc1ccc([C@@H]2CC=C(C(=O)O)[C@H](c3cccc(Cl)c3)N2S(=O)(=O)c2ccc(C)cc2)cc1	rCAG binder 69.3 | rCAG bind conf 70.5 | DNA CAG counter 33.2 | dCAG dye DR inactive
O=C1C(=Cc2cn(-c3ccccc3)nc2-c2ccc(OCc3ccc(Cl)cc3)cc2)SC(=S)N1CCS(=O)(=O)O	rCAG binder 68.3 (no result: DSG3 Ab inh) | rCAG bind conf 58.4 | DNA CAG counter 42.6
O=C(O)c1cccc(N/N=C/c2cc(Br)cc(Br)c2O)c1	rCAG binder 95 | rCAG bind conf 83 | DNA CAG counter 48
CCNC(=O)NC(=O)CSc1cccc(C(F)(F)F)c1	none
CCOc1ccc(N2C(=O)CC(Sc3nc(-c4cccs4)cc(C(F)(F)F)c3C#N)C2=O)cc1 (centres undefined)	rCAG binder 53.7 | rCAG bind conf inactive | DNA CAG counter 12.9
OCCNCc1cc(Br)ccc1OCc1ccc(Cl)cc1	none
CCN1CCN(S(=O)(=O)c2ccc(Cl)c(C(=O)Oc3ccc(CC(=O)OC)cc3)c2)CC1	none
NC(=O)c1ncn([C@@H]2O[C@H](C(=O)N[C@H](Cc3c[nH]c4ccccc34)C(=O)NCC(=O)N3CCCCC3)[C@@H](O)[C@H]2O)n1	none (no result: MPTP inh, DSG3 Ab inh)
O=C(CSc1nnc(-c2ccco2)n1-c1ccc(Cl)cc1)Nc1cccc2ccccc12	none (no result: MPTP inh, DSG3 Ab inh)
COc1ccc(Br)cc1CNC(=O)Cc1c(C(=O)O)[nH]c2ccc(Cl)cc12	rCAG binder 58 | rCAG bind conf 45 | DNA CAG counter 11
Nc1nnc(-c2ccco2)s1	none
C=CCN=C1NC(c2cccc(F)c2)C(C(=O)OC)=C(C)N1C (centres undefined)	none (no result: MPTP inh, DSG3 Ab inh)
CCN(CC)c1nc2c3c(nc4c(c3c1C#N)CC(=O)N4c1ccc(Cl)cc1)NC(C)=N2	rCAG binder 60 | rCAG bind conf 52 | DNA CAG counter 23
COc1ccc(/C=N/Nc2nc(C(=O)O)cs2)cc1	none
CCOC(=O)C1=C(Nc2ccccc2)CC(C)(O)C(C(=O)OCC)C1c1ccccc1 (centres undefined)	none
Nc1[nH]c2cc([N+](=O)[O-])ccc2c1-c1ccccn1	rCAG binder 41 | rCAG bind conf inactive | DNA CAG counter 19
O=C(O)c1cc(N/N=C/C(Cl)=C/c2ccccc2)ccc1Cl	rCAG binder 57 | rCAG bind conf 45 | DNA CAG counter 18
O=C(O)c1cc(NN=C2c3ccccc3-c3ccccc32)ccc1Cl	rCAG binder 93 | rCAG bind conf 81 | DNA CAG counter 50
CCOc1ccc(/C=C2\SC(=S)N(NS(=O)(=O)c3ccccc3)C2=O)cc1OC	rCAG binder 79 | rCAG bind conf 71 | DNA CAG counter 35
COC(=O)c1ccc(N2NC(=O)/C(=C/c3cc(OC)c(O)c(OC)c3)C2=O)cc1	rCAG binder 42 | rCAG bind conf inactive | DNA CAG counter 4.6
O=C(O)CC/C(=N\Nc1ccc(S(=O)(=O)N2CCOCC2)cc1[N+](=O)[O-])c1cccs1	rCAG binder 55.7 | rCAG bind conf 58.5 | DNA CAG counter 23.5
Cc1ccc(C(C)C)c(OCc2ccc(C(=O)N/N=C/c3ccc(O)cc3O)cc2)c1	rCAG binder 38.0 | rCAG bind conf inactive | DNA CAG counter 14.5
